Nine molecules from PubChem BioAssay (NCI) can be followed below.

Holding throughout (assay): NCI-60 one-dose screen, 48 h (100 = growth as untreated, 0 = no growth, -100 = all killed)
What all share (conditions): 10 µM unless noted

The test system of test [1] is SK-MEL-2 melanoma.
Test [2] concerns EKVX NSCLC.
Test [3] has as its system SN12C renal.
Test [4] deals with UO-31 renal.
The test system of test [5] is TK-10 renal.
Test [6] relates to ACHN renal.
The subject of test [7] is A498 renal.
Test [8] concerns CCRF-CEM leukemia.
The subject of test [9] is MOLT-4 leukemia.
Test [10] concerns SR leukemia.
Test [11] has as its system RPMI-8226 leukemia.
Test [12] deals with OVCAR-8 ovarian.
The subject of test [13] is OVCAR-5 ovarian.
The test system of test [14] is OVCAR-4 ovarian.
Test [15] relates to SK-OV-3 ovarian.
For test [16], the system named is IGROV1 ovarian.
Test [17] relates to HS 578T breast.
Test [18] concerns NCI/ADR-RES ovarian.
Test [19] deals with OVCAR-3 ovarian.

The panel holds about 83,000 compounds, 20% with a hit somewhere; the sample as a whole holds those more often.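 Step 1: grow cells in 96-well plates. Step 2: add test compound at a single concentration. Step 3: incubate 48 h. Step 4: record percent growth.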 Unmarked numbers belong to inactive results. Active and inactive are the calls of the source. The calls were made as follows: active = growth percent below 10; inactive = the rest.

For `COc1cc(-c2nc3ccccc3s2)ccc1OCc1nc2n(n1)S(=O)(=O)c1ccccc1N2c1ccccc1`, the growth in test [1] is 98.5%; in test [2], 95.4%; in test [3], 108%; in test [4], 82.4%; in test [5], 121%; in [6], 107%. Moreover, the growth is 100% in test [7]; 112% in test [8]; 80.5% in test [9]; 23.7% in test [10]; 88.9% in [11]; 103% in test [12]. The growth in test [13] is 104%; in test [14], 102%; in [15], 110%; in test [16], 56.1%; in [17] it was 97%; in test [18] it was 107%.
Turning to `COc1cc(/C=C/C(=O)c2c(C)n([O-])c3cc(C)c(C)cc3[n+]2=O)cc(OC)c1OC`, the growth in test [1] was 69.6%; in test [2], 79.2%; in test [3], 72.8%; in test [4], 14.2%; in test [5], 77%; in test [6], 69.2%. In addition, the growth in test [7] was 41.8%; in test [8], 38%; in [9], 44.3%; in test [10], 29%; in test [11], 38.8%; in [12], 63.2%. The growth was 111% in test [13]; 73.3% in test [14]; 86.6% in [15]; -21.3% (active) in [16]; 69% in test [17]; 72% in [18].
As to `O=C(Nc1ccc(F)cc1)Nc1ccc(Cl)c([N+](=O)[O-])c1`, the growth in test [1] was 2.67% (active); in test [2], 15.8%; in [3], 15.8%; in test [4], 8.43% (active); in test [5], 16.6%; in [6], 4.79% (active). In addition, the growth in test [7] was 25.7%; in test [8], 18.6%; in test [9], 5.48% (active); in test [10] it was 31.8%; in test [12], 17.8%; in test [13], 44.3%. Besides, the growth in test [14] is 16.5%; in test [15] it was 34%; in test [16], 22.4%; in test [19], 10.1%; in test [17] it was 55.8%; in test [18] it was 14.1%.
As to `O=C(COc1ccc(Cl)cc1Cl)N1N=C(c2ccc(Cl)cc2Cl)CC1(O)c1cc(F)c(Cl)cc1Cl` (stereo not given), the growth was 95.3% in test [1]; 87.7% in test [2]; 155% in [3]; 76.3% in test [4]; 139% in test [5]; 234% in test [6]. For the same molecule, the growth in [7] is 142%; in test [8], 125%; in test [9] it was -47.9% (active); in test [10], 23.2%; in test [12], 93.2%; in [13] it was 105%. Besides, the growth in test [14] was 116%; in test [15], 110%; in test [16], 69.7%; in [17], 122%; in test [18] it was 106%.
Take `CC1(C)N=C(N)N=C(N)N1c1cccc(CCCCc2ccccc2)c1`: the growth is 7.3% (active) in [1]; 7.11% (active) in test [2]; 9.06% (active) in [3]; 27.2% in test [4]; 17.9% in test [5]; 33% in [6]. The growth was 61.7% in test [7]; 7.35% (active) in [8]; -35.9% (active) in test [9]; -50% (active) in [11]; 0.546% (active) in [12]; 38.5% in test [13]. Also, the growth in test [14] is 7.12% (active); in test [15], 30.3%; in test [19], -16.8% (active); in test [17], 66.5%; in [18], 90.3%.
For the molecule `CCOC(=O)C1CN(Cc2ccccc2)C(=O)C1=O` (stereo not given), the growth was 114% in test [1]; 110% in test [2]; 108% in test [3]; 64.3% in test [4]; 113% in [5]; 104% in [6]. Besides, the growth in [7] is 91.6%; in test [8], 22.9%; in test [10] it was 27%; in [11] it was 95.6%; in test [12] it was 107%; in test [13], 95.2%. Besides, the growth in test [14] was 91.9%; in test [15] it was 107%; in test [16], 109%; in test [19], 105%; in [18] it was 109%.
Regarding `C/C(=N\N=C1/SCC(=O)N1c1ccccc1)c1ccco1`, the growth in [1] was 91.6%; in [2] it was 105%; in test [3] it was 131%; in test [4], 84.9%; in test [5] it was 96.9%; in test [6] it was 106%. Further, the growth in [7] is 89.2%; in [8], -63.9% (active); in [9], 112%; in [11] it was 72.2%; in test [12] it was 103%; in [13], 117%. The growth in [14] is 146%; in test [15], 115%; in test [16], 60.8%; in [17] it was 104%.
With `COC(=O)c1oc2c(C(C)=O)c(OCCCN(C)C)ccc2c1C`, the growth is 106% in [1]; 187% in [2]; 109% in [3]; 75.3% in test [4]; 90.8% in test [5]; 107% in test [6]. In addition, the growth in test [7] is 125%; in test [8], -13.6% (active); in test [9], 85.8%; in test [10] it was 95%; in test [12], 111%; in test [13], 101%. Also, the growth in [14] is 96.4%; in test [15], 121%; in [16], 30.1%; in test [17], 97.3%; in test [18] it was 87.4%.
For the molecule `c1ccc(OCC[P+](c2ccccc2)(c2ccccc2)c2ccccc2)cc1`, the growth in [1] is -16.2% (active); in test [2], 26.3%; in [3] it was 29.8%; in test [4] it was 63.5%; in test [5], 40.2%; in [6], 60.5%. Besides, the growth in [7] is 74.2%; in test [9], 34.8%; in test [10] it was 22.7%; in test [11], 10.9%; in test [12], 24.5%; in test [13] it was 43.1%. Besides, the growth in test [14] is 15.8%; in [15] it was 39.5%; in test [16], 8.06% (active); in [19] it was -31.5% (active); in test [18], 108%.
